Measured values published in PubChem BioAssay AID720706 (Broad Institute, 2013).
Among all 350,000 compounds or so, about 5,500 (1.6%) were called active.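 Rule for the calls: active = significant combined selectivity score with lowered wild-type GFP, culture density cut under 30%, mutant RFP and density less affected; inactive = any of these conditions unmet.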 What follows is part of a selection rich in actives, with near analogues and random picks from the rest.

Assay: GFP drop in mixed WT/humanized-ribosome E. coli culture – GFP/RFP fluorescence, OD600, single point, bacterial rRNA inhibitor project, primary screen (AID 720706)
Conditions: E. coli WT GFP vs humanized-ribosome RFP mutants, 24 h; GFP signal change (wild-type ribosome): stronger effect = lower value, DMSO median 0, no signal -100; OD600 change: measured here: OD600 growth, DMSO median 0, no signal -100; RFP signal change: measured here: RFP humanized mutant strains, DMSO median 0, no signal -100, concentration not given here

Structure (SMILES)	GFP signal change (wild-type ribosome)	OD600 change	RFP signal change
CC(C)(C)c1ccc(S(=O)(=O)NCC2CCN(C(=O)C(=O)c3cc4ccccc4o3)CC2)cc1	-0.31% (inactive)	0.126%	0.99%
Cc1ccc(N2C(=O)SC(N(CC(=O)O)c3ccc(C)cc3)C2=O)cc1 (stereo not given)	-19.1% (active)	-12.3%	8.05%
COc1cccc(C#Cc2ccc([C@@H]3[C@H]4CN(C(=O)Cc5ccccc5)CC(=O)N4[C@H]3CO)cc2)c1	-5.04% (inactive)	-9.42%	27.5%
CN(c1ccccc1)S(=O)(=O)c1ccc(C(=O)NCc2cccnc2)cc1	-0.96% (inactive)	-21.8%	0.05%
CCN(CC)CCN(C(=O)c1ccc2c(c1)CCCC2)c1nc2c(OC)cccc2s1	-52.2% (inactive)	-75.4%	-16.6%
CCc1cc2cc(OC)ccc2nc1SCC(=O)Nc1cc(OC)c(OC)cc1C(=O)O	-19.8% (active)	-8.13%	-0.961%
CCC(=O)N1CC(=O)N2[C@H](CO)[C@@H](c3ccc(-c4ccc(C(=O)N(C)C)cc4)cc3)[C@H]2C1	4.58% (inactive)	2.18%	-2.34%
CO[C@H]1CN(C)C(=O)c2ccc(NC(C)=O)cc2OC[C@@H](C)N(C(=O)CN(C)C)C[C@@H]1C	-1.24% (inactive)	6.54%	-4.25%
O=C(Nc1ccccc1F)N[C@@H]1C=C[C@H](CC(=O)N2CCCCC2)O[C@@H]1CO	3.61% (inactive)	6.08%	-0.341%
COc1ccc(NC(=O)N2CCC(Cc3ccccc3)CC2)cc1	-3.82% (inactive)	-5.59%	-1.73%
Cc1ccc(NC(=S)NC(NC(=O)Cc2cccc3ccccc23)C(Cl)(Cl)Cl)cc1 (stereo not given)	2.41% (inactive)	7.34%	6.73%
COc1ccc(NC(=O)N(C)C[C@@H]2Oc3ncc(-c4ccc(C#N)cc4)cc3C(=O)N([C@@H](C)CO)C[C@H]2C)cc1	-1.74% (inactive)	-0.24%	-0.855%
COc1ccc(OC)c(NC(=O)CSc2nc(-c3ccccc3)cc(=O)[nH]2)c1	-0.85% (inactive)	-0.395%	-1.33%
C[C@H](CO)N1C[C@H](C)[C@H](CN(C)C(=O)Nc2ccc(C(F)(F)F)cc2)Oc2ccc(NS(=O)(=O)c3ccccc3)cc2CC1=O	2.52% (inactive)	-0.79%	1.4%
C[C@@H]1CN([C@H](C)CO)C(=O)c2cc(-c3ccncc3)cnc2O[C@H]1CN(C)C	-0.119% (inactive)	3.91%	0.159%
CCN(CC)CCn1c2c(c(SCC(=O)Nc3nc4ccccc4s3)nc1=O)CCCC2	-8.54% (inactive)	-9.96%	4.44%
O=C(COC(=O)c1ccc([N+](=O)[O-])o1)NC12CC3CC(CC(C3)C1)C2	-30.1% (active)	9.91%	3.52%
COc1ccccc1C1CCN(C(=S)Nc2ccc(Br)cc2)CC1	-36.8% (active)	-23.8%	-10.2%
CCCNC(=O)N1CC(=O)N2[C@H](C1)[C@@H](c1ccc(C#Cc3ccccc3)cc1)[C@@H]2CO	-41.7% (inactive)	-70.4%	-0.11%
CC(C)NC(=O)N(C)C[C@H]1Oc2c(cccc2N(C)C)C(=O)N(C)C[C@H]1C	3.79% (inactive)	5.03%	-1.64%
Cc1cc(C)cc(OCC(=O)Nc2ccc(N3CCOCC3)cc2N2CCOCC2)c1	-2.33% (inactive)	6.13%	0.039%

Structure (SMILES)	GFP signal change (wild-type ribosome)	OD600 change	RFP signal change
COCC#Cc1ccc([C@H]2[C@H](CO)N3CCCCN(Cc4ccncc4)C[C@@H]23)cc1	-2.93% (inactive)	-2.59%	-5.64%
CNS(=O)(=O)c1cccc(C(=O)OCC(=O)N2c3ccccc3NC(=O)C2(C)C)c1	-0.594% (inactive)	2.51%	-1.67%
CN1CCN(c2ccc(NC(=O)c3ccc4c(c3)OCCO4)cc2Cl)CC1	3.42% (inactive)	2.75%	-7.15%
CC1CN(S(=O)(=O)c2ccc(C(=O)Nc3sccc3C(N)=O)cc2)CC(C)O1 (stereo not given)	-9.92% (inactive)	0.73%	-4.68%
CCCNC(=O)N(C)C[C@H]1Oc2ncc(-c3ccc(C(=O)N(C)C)cc3)cc2C(=O)N([C@@H](C)CO)C[C@@H]1C	6.11% (inactive)	12.2%	-1.77%
CCS(=O)(=O)Nc1ccc2c(c1)C(=O)N(C)[C@@H]1CC[C@H](CC(=O)N3CCCCC3)O[C@@H]1CO2	-0.591% (inactive)	-4.1%	-3.67%
CC(=O)NC[C@@H]1[C@@H](c2ccccc2)[C@@H](CO)N1C(=O)Cc1cccnc1	1.93% (inactive)	9.5%	-2.5%
CCNC(=O)[C@@H]1[C@@H](CO)[C@@H]2Cn3c(ccc(C4=CCCCC4)c3=O)[C@@H]2N1Cc1ccccc1F	1.16% (inactive)	-2.39%	5.54%
C[C@H](CO)N1C[C@H](C)[C@H](CN(C)C(=O)C2CC2)Oc2cc(-c3cccnc3)ccc2S1(=O)=O	-1.18% (inactive)	3.4%	0.533%
Cc1nc(-c2ccc([N+](=O)[O-])cc2)c(-c2ccccc2)o1	-32% (active)	-14.4%	13.4%
O=S1(=O)N=C(N(CCO)/N=C/c2ccccc2F)c2ccccc21	-21.1% (active)	-9.01%	2.34%
O=C(CC1CC1)N1[C@@H](CO)[C@@H](c2ccccc2)C12CN(S(=O)(=O)c1ccccc1)C2	-0.794% (inactive)	0.08%	4.17%
O=C(C[C@H]1C=C[C@H](NC(=O)C2CCC2)[C@H](CO)O1)NCCCN1CCOCC1	1.78% (inactive)	4.36%	-0.385%
C[C@@H]1CCCCO[C@@H](CN(C)Cc2ccc(C(=O)Nc3ccccc3N)cc2)[C@H](C)CN([C@H](C)CO)C(=O)c2cc(N(C)C)ccc2O1	0.759% (inactive)	1.41%	-1.39%
CO[C@H]1CN(C)C(=O)c2ccc(NC(=O)c3ccccc3F)cc2OC[C@H](C)N(C(=O)c2ccccc2F)C[C@H]1C	-0.558% (inactive)	-1.65%	0.417%
CC(CN1CCOCC1)OC(=O)c1ccc(C(C)(C)C)cc1 (stereo not given)	-5.42% (inactive)	-0.13%	2.33%
C[C@@H](NC(=O)C[C@@H]1CC[C@H]2[C@@H](COC[C@@H](O)CN2C(=O)Nc2cccc(F)c2)O1)c1ccccc1	-11.5% (inactive)	-6.23%	5.17%
Cc1ccc(-n2c(C)cc(C(=O)CN3C(=O)C(=O)N(C4CCCC4)C3=O)c2C)cc1	-12.3% (inactive)	-20.5%	24%
COc1cccc(CCNC(=O)c2cccc(NC(=O)C3=C(C)OCCS3)c2)c1	-25.3% (inactive)	-16.5%	-2.22%
CCN(CC)C(=O)C(=O)Nc1cccc(Br)c1	2.19% (inactive)	1.55%	-1.36%
COCCCNc1ccn2nc(-c3ccc(CC(C)C)cc3)cc2n1	-26.9% (inactive)	-34.5%	0.31%

Structure (SMILES)	GFP signal change (wild-type ribosome)	OD600 change	RFP signal change
COc1ccc(/C=C/C(=O)Nc2ccc(C34CC5CC(CC(O)(C5)C3)C4)cc2)cc1OC	-3.43% (inactive)	-9.24%	7.24%
C[C@@H]1CN([C@@H](C)CO)C(=O)Cc2cc(NC(=O)Nc3ccc(C(F)(F)F)cc3)ccc2O[C@H]1CN(C)Cc1ccc(C(=O)O)cc1	-4.09% (inactive)	-39.2%	-9.85%
COc1cc(Cl)ccc1OCc1cc(C(=O)N(C)CCc2c(C)n[nH]c2C)no1	-23.6% (active)	-18.4%	4.51%
Cc1cc(NC(=O)Nc2ccc(Cl)cc2)n(-c2ccccc2)n1	-29.1% (inactive)	-32.4%	2.41%
COc1ccc(CNC(=O)/C(C#N)=C/c2cccc(OC)c2OC)cc1	-12.3% (inactive)	-6.5%	1.12%
Cc1c(C(=O)NCC2CCCO2)sc2nc(-c3ccccc3)cn12 (stereo not given)	-4.79% (inactive)	-21.2%	-7.98%
O=C(COC(=O)C1CCCO1)Nc1nc(-c2ccc(F)cc2)cs1 (stereo not given)	-5.81% (inactive)	-14.9%	-1.04%
S=c1nc2ccccc2c2nc(-c3cccnc3)[nH]n12	-0.36% (inactive)	-3.58%	-4.9%
COCC(=O)Nc1ccc2c(c1)C(=O)N(C)[C@H]1CC[C@@H](CC(=O)NCc3cccc(F)c3)O[C@H]1CO2	3.46% (inactive)	6.34%	1.53%
Cc1nn(C(C)(C)C)c(OC(=O)CC(C)C)c1S(=O)(=O)c1ccccc1	-21.5% (active)	-14.2%	-1.55%
COc1ccc2c3c([nH]c2c1)[C@@H](CO)N(C(C)=O)CC31CCN(Cc2ccccc2Cl)CC1	-2.42% (inactive)	-9.54%	4.49%
CCN(CC)C(=O)c1nc[nH]c1C(=O)N(C)Cc1ccccc1	31.5% (inactive)	17.4%	2.93%
C[C@@H]1CN([C@H](C)CO)C(=O)c2cc(-c3cccc(F)c3)cnc2O[C@H]1CN(C)C(=O)Nc1ccccc1F	-2.5% (inactive)	-5.06%	-1.42%
CSc1nc(-c2ccco2)nn1C(=O)c1ccccc1Cl	-25.9% (active)	-15.3%	0.841%
N#C[C@@H]1[C@H](c2ccccc2)[C@H](CO)N1C(=O)CN1CCOCC1	13.7% (inactive)	21.2%	0.395%
COCC(=O)Nc1ccc2c(c1)C(=O)N(C)C[C@H](OC)[C@@H](C)CN(CCc1ccccc1)[C@@H](C)CO2	-2.84% (inactive)	-4.45%	-1.3%
C[C@H](CO)N1C[C@H](C)[C@H](CN(C)Cc2ccc3c(c2)OCO3)Oc2c(NS(=O)(=O)c3ccccc3)cccc2C1=O	-1.49% (inactive)	3.3%	-2.6%
COc1ccc(CNC(=O)C2CCN(C(=O)c3ccco3)CC2)cc1	-1.02% (inactive)	2.41%	0.192%
COc1ccccc1NC(=O)N[C@H]1CC[C@H](CCNS(=O)(=O)c2ccc(Cl)cc2)O[C@H]1CO	-12.2% (inactive)	-10.8%	7.75%
CC(CNC(=O)Cn1cnc2c(OCc3ccccc3)ncnc21)c1ccccc1 (stereo not given)	8.65% (inactive)	14.8%	2.69%
